The nature of assay [1]: antimalarial activity against Dd2 strain (AID 2302;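 active means growth inhibition above 50% at the single 2 µM test dose, taken to imply half-maximal potency below 2 µM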;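 further: 0% = DMSO untreated growth and 100% = chloroquine plus artemisinin killed control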). The conditions noted are these: P. falciparum Dd2 in RBCs, LDH growth readout, 72 h; at 2 µM; hits give high values.
Assay [2] in a line: HepG2 cytotoxicity, primary screen, cytotoxicity control for P. falciparum antimalarial project, cell-based, ATP luminescence (AID 2303;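 active means inhibition above 50%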;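 further: 0% = DMSO wells and 100% = digitonin-killed cells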). The conditions noted are these: HepG2 viability, 24-48 h, at 10 µM, hits give high values.
Assay [3] addresses L-lactate dehydrogenase (Plasmodium falciparum (isolate CDC / Honduras)) (UniProt Q27743). Kind of assay: PfLDH activity inhibition – cell lysate, 3D7 strain, counter-screen for P. falciparum growth inhibition project (AID 2304).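 Further: 0% = vehicle and 100% = reference inhibitor.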 The settings on record: P. falciparum 3D7 crude extract, LDH APAD/NBT absorbance; at 2 µM; hits give high values. For orientation: A counterscreen serves to expose hits that act by an unwanted route or on another target.

Assay [4] in a line: inhibition of 3D7 malaria parasite growth – strain 3D7 (AID 2306).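 Further: 0% = DMSO wells and 100% = chloroquine plus artemisinin control wells.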 The conditions noted are these: P. falciparum 3D7 erythrocytic growth, LDH absorbance, 72 h; at 2 µM; hits give high values.
For assay [5], the target named is Calcium-dependent protein kinase 1 (Plasmodium falciparum (isolate 3D7)) (UniProt P62344). In words: PfCDPK1 kinase inhibitors, biochemical, TCAMS library (AID 1159585; cut-off not given, nearly all actives have IC50 up to about 0.98 µM;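 further: inhibitors leave more ATP so luminescence rises with inhibition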). The settings on record: recombinant PfCDPK1, Kinase-Glo ATP depletion luminescence.
Calcium-dependent protein kinase 1 (Plasmodium falciparum (isolate 3D7)), sequence (P62344 whole entry, looked up): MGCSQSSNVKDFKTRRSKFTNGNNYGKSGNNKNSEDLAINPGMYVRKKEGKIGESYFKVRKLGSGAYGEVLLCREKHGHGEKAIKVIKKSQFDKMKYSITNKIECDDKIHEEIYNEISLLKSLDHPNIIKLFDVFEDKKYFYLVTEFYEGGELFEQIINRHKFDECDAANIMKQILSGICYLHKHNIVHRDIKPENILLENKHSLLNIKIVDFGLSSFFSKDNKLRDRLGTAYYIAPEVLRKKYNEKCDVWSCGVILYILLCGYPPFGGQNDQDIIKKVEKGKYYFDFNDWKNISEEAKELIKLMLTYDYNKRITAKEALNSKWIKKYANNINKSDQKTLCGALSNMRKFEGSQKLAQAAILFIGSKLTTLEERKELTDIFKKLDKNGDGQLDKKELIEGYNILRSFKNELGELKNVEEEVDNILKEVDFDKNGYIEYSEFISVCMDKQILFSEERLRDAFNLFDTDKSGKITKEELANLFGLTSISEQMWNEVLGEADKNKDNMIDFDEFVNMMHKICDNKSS
The target of assay [6] is Plasmodium falciparum protein kinase 6 (PK6, PF3D7_1337100) (UniProt Q8IDW1). In words: PfPK6 kinase inhibitors, biochemical, TCAMS library (AID 1159586). The settings on record: recombinant PfPK6, Kinase-Glo ATP depletion luminescence. A general note: Kinase-Glo reads ATP consumption through a luciferase reaction.
Plasmodium falciparum protein kinase 6 (PK6, PF3D7_1337100), sequence (Q8IDW1 1-305): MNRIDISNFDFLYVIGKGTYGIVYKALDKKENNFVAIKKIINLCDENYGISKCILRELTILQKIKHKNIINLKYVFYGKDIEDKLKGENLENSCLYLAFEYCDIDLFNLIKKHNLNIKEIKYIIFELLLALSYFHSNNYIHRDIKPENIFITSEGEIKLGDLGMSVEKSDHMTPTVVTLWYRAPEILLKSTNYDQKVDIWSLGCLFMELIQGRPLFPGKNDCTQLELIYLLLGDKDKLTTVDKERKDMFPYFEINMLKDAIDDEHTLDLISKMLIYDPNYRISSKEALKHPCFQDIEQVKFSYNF
The target in assay [7] is Protein kinase 7 (PK7), Plasmodium falciparum 3D7 (PF3D7_0213400) (UniProt Q7YTF7). In words: inhibition of Plasmodium PK7 catalytic activity – biochemical, TCAMS antimalarial set, Kinase-Glo luminescence (AID 1159587). The conditions noted are these: recombinant PfPK7, Kinase-Glo ATP depletion luminescence.
Protein kinase 7 (PK7), Plasmodium falciparum 3D7 (PF3D7_0213400), sequence (Q7YTF7 1-343): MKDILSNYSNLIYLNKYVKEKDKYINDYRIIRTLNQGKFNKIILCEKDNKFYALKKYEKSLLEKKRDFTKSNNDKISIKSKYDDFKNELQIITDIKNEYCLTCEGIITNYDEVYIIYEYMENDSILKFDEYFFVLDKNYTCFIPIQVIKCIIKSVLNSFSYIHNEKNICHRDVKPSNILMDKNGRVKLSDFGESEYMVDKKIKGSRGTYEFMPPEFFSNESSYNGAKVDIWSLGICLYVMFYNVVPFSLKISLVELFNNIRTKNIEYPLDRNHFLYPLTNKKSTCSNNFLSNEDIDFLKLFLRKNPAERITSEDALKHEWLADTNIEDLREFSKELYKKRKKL
For assay [8], the target named is Calcium-dependent protein kinase 4 (Plasmodium falciparum (isolate 3D7)) (UniProt Q8IBS5). Kind of assay: PfCDPK4 kinase inhibitors, biochemical, TCAMS library (AID 1159588; cut-off not given, nearly all actives have IC50 up to about 0.91 µM). The settings on record: recombinant PfCDPK4, Kinase-Glo ATP depletion luminescence.
Calcium-dependent protein kinase 4 (Plasmodium falciparum (isolate 3D7)), sequence (Q8IBS5 whole entry, looked up): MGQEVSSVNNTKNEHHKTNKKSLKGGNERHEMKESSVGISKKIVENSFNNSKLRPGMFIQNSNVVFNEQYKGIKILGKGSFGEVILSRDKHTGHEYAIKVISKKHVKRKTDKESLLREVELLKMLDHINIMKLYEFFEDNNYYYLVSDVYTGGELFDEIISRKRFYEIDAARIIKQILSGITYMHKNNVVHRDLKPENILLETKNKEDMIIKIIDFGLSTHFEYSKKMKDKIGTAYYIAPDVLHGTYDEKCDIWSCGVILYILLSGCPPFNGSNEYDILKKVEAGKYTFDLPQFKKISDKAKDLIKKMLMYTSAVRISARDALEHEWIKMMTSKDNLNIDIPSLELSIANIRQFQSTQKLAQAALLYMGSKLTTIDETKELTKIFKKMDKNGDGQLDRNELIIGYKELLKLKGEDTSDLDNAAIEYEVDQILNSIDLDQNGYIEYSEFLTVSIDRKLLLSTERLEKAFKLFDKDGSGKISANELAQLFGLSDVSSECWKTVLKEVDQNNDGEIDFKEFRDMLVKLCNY

For 20 compounds, growth inhibition, inhibition and outcome results are on record in PubChem BioAssay.

Each structure is given as a SMILES string. Values without a mark were called inactive. For some of these results: Potency and affinity values are given separately. The source made the active and inactive calls. Unless noted, how the calls were made is not given here.

L-lactate dehydrogenase (Plasmodium falciparum (isolate CDC / Honduras)), sequence (Q27743 whole entry, looked up): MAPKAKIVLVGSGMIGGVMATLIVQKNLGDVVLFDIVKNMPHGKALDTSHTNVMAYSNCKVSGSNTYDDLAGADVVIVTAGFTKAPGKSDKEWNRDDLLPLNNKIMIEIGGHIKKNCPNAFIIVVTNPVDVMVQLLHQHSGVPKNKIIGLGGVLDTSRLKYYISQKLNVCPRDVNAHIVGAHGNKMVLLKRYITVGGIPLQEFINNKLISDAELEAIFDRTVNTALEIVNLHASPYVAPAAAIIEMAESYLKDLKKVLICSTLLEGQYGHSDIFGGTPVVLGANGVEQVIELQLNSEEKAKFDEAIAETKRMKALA

For orientation: inhibition means the relative decrease from the control value, in per cent. Regarding `CS(=O)(=O)c1ccc(CNCc2ccc(-c3ccc(-c4nc5ccc(F)cc5[nH]4)s3)cc2)cc1`, the growth inhibition is 97% (active) in assay [1] and 102% (active) in assay [4]. Also, the inhibition in assay [2] was 22%; in assay [3] it was 0%. Moreover, the result in assay [5], in assay [6], in assay [7] and in assay [8] was inactive.
Take `N=C(N)c1ccc(NC(=O)c2cc(Sc3ccc(O)c(C(=O)Nc4ccc(C(=N)N)cc4)c3)ccc2O)cc1`: the growth inhibition was 87% (active) in assay [1] and 93% (active) in assay [4]. The inhibition was 11% in assay [2] and 2% in assay [3]. The outcome in assay [5], in assay [6], in assay [7] and in assay [8] was inactive.
As for `COc1cc(Br)c(NC(=O)Nc2ccc(C(F)(F)F)c(O[C@@H]3CCN(C)C3)c2)cc1OC`, the growth inhibition in assay [1] was 27%; in assay [4], 97% (active). In addition, the inhibition is 10% in assay [2] and -1% in assay [3]. Moreover, the outcome in assay [5], in assay [6], in assay [7] and in assay [8] was inactive.
With `CCc1ccc(-c2cnc(N)c3cc(-c4ccnc(N)n4)ccc23)cc1`, the growth inhibition in assay [1] is 70% (active); in assay [4], 92% (active). The inhibition in assay [2] is 37%; in assay [3] it was 0%. In addition, the outcome in assay [5], in assay [6], in assay [7] and in assay [8] was inactive.
As for `O=C(NCC1CCN(Cc2cccc(C(F)(F)F)c2)C1)c1cc(-c2cccc(Cl)c2)cs1` (stereo not given), the results for the growth inhibition in assay [1] and in assay [4] were 14% and 93% (active), respectively. Further, the inhibition in assay [2] is 15%; in assay [3], -5%. The outcome in assay [5], in assay [6], in assay [7] and in assay [8] was inactive.
For the compound `Cc1cc(N2CCC(NS(=O)(=O)c3ccccc3)CC2)nc(Nc2cccc(C#N)c2)n1`, the growth inhibition in assay [1] is 29%; in assay [4], 93% (active). The values for the inhibition in assay [2] and in assay [3] were 52% (active) and 3%, respectively. The outcome in assay [5], in assay [6], in assay [7] and in assay [8] was inactive.
As for `COc1ccc2nccc(N3CCC(SCCNS(=O)(=O)c4ccc5c(c4)NC(=O)CS5)C3)c2n1` (stereo not given), the growth inhibition was 17% in assay [1] and 99% (active) in assay [4]. Further, the inhibition in assay [2] is 20%; in assay [3], -5%. Moreover, the outcome in assay [5], in assay [6], in assay [7] and in assay [8] was inactive.
Turning to `Cn1cncc1CCN(Cc1ccc(-c2ccc(C(F)(F)F)cc2)cc1)C(=O)Cn1c(SCc2cccc(F)c2F)cc(=O)c2ccccc21`, the growth inhibition in assay [1] is 90% (active); in assay [4] it was 99% (active). In addition, the values for the inhibition in assay [2] and in assay [3] were 24% and -5%, respectively. In addition, the result in assay [5], in assay [6], in assay [7] and in assay [8] was inactive.
As to `C[C@@H](Oc1cc(-n2cnc3cc(SCCN4CCN(C)CC4)ccc32)sc1C(N)=O)c1ccccc1Cl`, the values for the growth inhibition in assay [1] and in assay [4] were 65% (active) and 90% (active), respectively. For the same compound, the figures for the inhibition in assay [2] and in assay [3] were 46% and -1%, respectively. In addition, the result in assay [5], in assay [6], in assay [7] and in assay [8] was inactive.
Consider `C=C[C@]1(C)C[C@@H](OC(=O)CS[C@H]2CN3CC[C@H]2C3)[C@@]2(C)C3C(=O)CC[C@@]3(CC[C@H]2C)[C@@H](C)[C@@H]1O` (stereo not given in full), for which the growth inhibition in assay [1] is 75% (active); in assay [4] it was 91% (active). Besides, the inhibition in assay [2] is 18%; in assay [3], 4%. Further, the outcome in assay [5], in assay [6], in assay [7] and in assay [8] was inactive.
Consider `CC(C)OC(=O)c1cccnc1SCC(=O)Nc1ccc(C(F)(F)F)cc1Cl`, for which the growth inhibition in assay [1] was 88% (active); in assay [4], 97% (active). In addition, the inhibition in assay [2] is 3%; in assay [3], -3%. The outcome in assay [5], in assay [6], in assay [7] and in assay [8] was inactive.
Take `O=C(c1ccc(Br)o1)N1N=C(c2cccs2)CC1c1ccc(Br)cc1` (stereo not given): the values for the growth inhibition in assay [1] and in assay [4] were 45% and 96% (active), respectively. Moreover, the inhibition was 5% in assay [2] and -4% in assay [3]. In addition, the result in assay [5], in assay [6], in assay [7] and in assay [8] was inactive.
Take `COc1ccc(CON2C(N)=NC(N)=NC2(C)C)cc1OC`: the growth inhibition in assay [1] is 97% (active); in assay [4], 96% (active). Besides, the figures for the inhibition in assay [2] and in assay [3] were 68% (active) and 1%, respectively. The outcome in assay [5], in assay [6], in assay [7] and in assay [8] was inactive.
Regarding `CCN(CC)CCNc1ccnc2[nH]c3ccc(Cl)cc3c12`, the growth inhibition in assay [1] was 92% (active); in assay [4], 100% (active). In addition, the inhibition in assay [2] was 3%; in assay [3], 1%. Also, the result in assay [5], in assay [6], in assay [7] and in assay [8] was inactive.
Regarding `COc1ccc(C(F)(F)F)cc1N1CCN(CCCCNC(=O)c2ccc(NC(=O)c3ccc(Cl)cc3)cc2)CC1`, the growth inhibition in assay [1] was 1%; in assay [4], 94% (active). Besides, the inhibition in assay [2] is 12%; in assay [3], 8%. Besides, the result in assay [5], in assay [6], in assay [7] and in assay [8] was inactive.
Take `COC(=O)CCCCCOc1cc(Cc2cnc(N)nc2N)cc(OC)c1OC`: the results for the growth inhibition in assay [1] and in assay [4] were -3% and 90% (active), respectively. Moreover, the inhibition in assay [2] is -15%; in assay [3], 2%. Besides, the result in assay [5], in assay [6], in assay [7] and in assay [8] was inactive.
For `Cc1[nH]c2ccccc2c1C(=O)CSc1nn(-c2ccccc2)c(=S)s1`, the growth inhibition in assay [1] was 99% (active); in assay [4], 100% (active). In addition, the figures for the inhibition in assay [2] and in assay [3] were -6% and -1%, respectively. For the same compound, the result in assay [5], in assay [6], in assay [7] and in assay [8] was inactive.
As for `CC(C)CCNC(=O)C1Cc2c([nH]c3ccc(Br)cc23)C2(CCN(Cc3ccccc3)CC2)N1` (stereo not given), the results for the growth inhibition in assay [1] and in assay [4] were 68% (active) and 96% (active), respectively. Further, the inhibition was 100% (active) in assay [2] and -3% in assay [3]. In addition, the outcome in assay [5], in assay [6], in assay [7] and in assay [8] was inactive.
Consider `Cc1sc(CNCCCNc2cc(=O)c3ccccc3[nH]2)cc1Br`, for which the growth inhibition was 83% (active) in assay [1] and 100% (active) in assay [4]. The figures for the inhibition in assay [2] and in assay [3] were 12% and -3%, respectively. The result in assay [5], in assay [6], in assay [7] and in assay [8] was inactive.
On to `NC(N)=NC(=O)Nc1cc(Cl)c(F)c(Cl)c1`, for which the growth inhibition in assay [1] was 64% (active); in assay [4], 100% (active). For the same compound, the inhibition in assay [2] is 22%; in assay [3], -4%. The outcome in assay [5], in assay [6], in assay [7] and in assay [8] was inactive.
